Assay outcomes as filed in PubChem.
An excerpt weighted towards active compounds, which were near 21% of everything screened.
Pf growth 96h = Primary qHTS for delayed death inhibitors of the malarial parasite plastid, 96 hour incubation; P. falciparum luciferase reporter growth, 96 h; Potency, µM (titrated, usually from 28.7 µM), inactives show at the top dose activity change, negative = inhibition, most hits filed as inhibitors; 6.9% of 320,000 active; AID 504834, 2011; active = well fitted inhibition curve with a large enough effect; inconclusive = small, poorly fitted or top-dose-only effect, or another doubt; inactive = no such curve, though single readings can be large or run the other way; note: potency is the fitted concentration of half-maximal effect; % is set by controls: 0 for no effect and ±100 for the full control effect
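96 h incubation, 37 C, 5% CO2, of luciferase-reporter P. falciparum-infected RBCs (2% hematocrit, 0.05% parasitemia final) with test compounds; endpoint luminescence.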
CHX counter = Cycloheximide Counterscreen for Small Molecule Inhibitors of Shiga Toxin; 12% of 300,000 active; max response, %; cell reporter, cycloheximide protein synthesis inhibition counterscreen; AID 2314, 2010; in the data active = max response mostly above about 13%, no sharp cut-off; inactive = mostly below about 14%; note: read at 38.3 µM for the half of the compounds with a filed dose; 0% is about no effect
SARS PLpro yeast = qHTS of Yeast-based Assay for SARS-CoV PLP; S. cerevisiae expressing SARS-CoV PLpro, growth rescue; 0.19% of 330,000 active; Potency, µM (series often up to 32.9 µM), for inactives: at the top dose activity, positive = growth rescue, actives largely listed as activators; AID 485353, 2010; note: potency is the fitted concentration of half-maximal effect; 0% is about no effect; nearly all actives have a fitted effect of over 55% in size
Pf growth 48h = Primary qHTS for delayed death inhibitors of the malarial parasite plastid, 48 hour incubation | P. falciparum luciferase growth in erythrocytes, 48 h | Potency, µM (titrated, usually from 28.7 µM), without a hit: at the top dose activity change, negative = inhibition, actives largely listed as inhibitors | 5.9% of 310,000 active | AID 504832, 2011; active = well fitted inhibition curve with a large enough effect; inconclusive = small, poorly fitted or top-dose-only effect, or another doubt; inactive = no such curve, though single readings can be large or run the other way; note: potency is the fitted concentration of half-maximal effect; % is set by controls: 0 for no effect and ±100 for the full control effect
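First compound was added to culture medium, then infected red cells at 0.1% parasitemia and 2% hematocrit (final). After incubation at 37 C under 5% CO2, luciferase detection reagent was dispensed and light output recorded.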
Shiga toxin inh = A qHTS for Small Molecule Inhibitors of Shiga Toxin; Vero cells, Shiga toxin protein synthesis inhibition reporter; inhibition, % at 38.7 µM; 9.2% of 290,000 active; AID 2315, 2010; in the data active = inhibition mostly above about 28%, no sharp cut-off; inactive = mostly below about 43%; note: 0% is about no effect
NS1 function inh = qHTS Assay for Inhibitors of Influenza NS1 Protein Function | Potency, µM (doses to about 46.1 µM), without a hit: top-dose activity, positive = more growth | AID 2326, 2010 | 0.4% of 270,000 active; note: potency is the fitted concentration of half-maximal effect; actives are rising curves; nearly all actives have a fitted effect of over 50% in size
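Compounds were scored for reversing the slow growth caused by influenza A NS1 in S. cerevisiae, measured by optical density at 600 nm. Assay medium contained 2% galactose at pH 6.0; NS1-free yeast of the same strain were the positive control.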
* marks the source's active call; other numbers are inactive results; i = inactive; ? = inconclusive; nt = no result given; + = active, no number; [ ] = another dose, or the depositor's remark. Unless noted, calls come from the whole dose curve.

SMILES | Pf growth 96h | CHX counter | SARS PLpro yeast | Pf growth 48h | Shiga toxin inh | NS1 function inh
O=C(Nc1nccs1)c1ccccc1N=Cc1ccccc1 | 136% | 25* | 19% | 33% | 48* | -20%
CC(NC(=O)c1ccccc1O)c1ccccc1 (stereo not drawn) | nt | -1 | -13% | -13% | -16 | -17%
Cc1ccc2nc(/C(C#N)=C/c3ccc(-c4ccccc4C(=O)O)o3)[nH]c2c1 | ? | 15 | 2% | -4% | -2 | 10%
CC12COC3(C(=O)NCCc4ccccc4)CC1CCC32C (stereo not drawn) | 0.0029µM* | 50* | 5% | 17% | 56* | -5%
Cc1ccc(NC(=O)Cc2n[nH]c(=S)n2C)cc1 | ? | -5 | 2% | 15% | 23 | nt
COc1ccc(CC(=O)O/N=C(\N)c2ccc(C)cc2)cc1 | 59% | 47* | -5% | 56% | 118* | -5%
CCOc1ccc(NS(=O)(=O)c2ccc(OC)c(NC(=O)c3ccc4c(c3)OCCO4)c2)cc1 | ? | 6 | 21% | -8% | 23 | 24%
O=C(NCc1ccco1)/C(=C/c1ccccc1F)NC(=O)c1ccccc1 | 15% | -4 | -1% | 19% | 32 | 8%
Cc1cccc(CSC2=NN3CCCC(=O)N=C3S2)c1 | -16% | 43* | -28% | 65% | 56* | -4%
COCC(=O)N1CCCC(CNS(=O)(=O)c2ccc(OC)cc2)C1 (stereo not drawn) | 10µM* | 3 | -1% | 0% | -5 | -3%
OCCOC[C@H]1O[C@H](OCCO)[C@H](OCCO)[C@@H](OCCO)[C@@H]1OCCO (tested in a mixture with another compound) | 4% | nt | nt | -5% | nt | nt
O=C(Nc1cccc(-c2nc3cccnc3s2)c1)c1ccco1 | ? | 20* | -12% | 20% | 57* | -35%
O=C(Nc1cccc(F)c1)Nc1ccc2c(c1)CCC2 | 1.7µM* | 25* | -1% | -8% | 80* | -4%
COc1ccc(C2=NS(=O)(=O)N(C)C(C(=O)N3CCCCC3C)=C2)cc1 (stereo not drawn) | 23% | 1 | 7% | -18% | 11 | 1%
Clc1ccccc1/C=N/N1CCN(Cc2ccccc2)CC1 | ? | 4 | 4% | 27% | nt | 11%
Cc1ccc2[nH]c(CSc3ccccc3)cc(=O)c2c1 | 13µM* | 20 | -1% | ? | 24 | -4%
COc1ccc(/C=C/C(=O)OC(C)CN2CCCCC2)cc1 (stereo not drawn) | -18% | 0 | -4% | 72% | -16 | -4%
Cn1c(=O)[nH]c(=O)c2c1nc(N1CCc3ccccc3C1)n2CCSc1nc2ccccc2s1 | 57% | -1 | 8% | 5.2µM* | 1 | -15%
NC(=O)CSc1nc2ccccc2c(=O)n1CCc1ccccc1 | 5.9µM* | 2 | 1% | 11% | 2 | -6%
CCCCC1C(=O)N(c2ccccc2)N(c2ccccc2)C1=O | 3.3µM* | 10 | 2% | ? | 10 | ?
OC(COC(c1ccccc1)c1ccccc1)CN1CCN(c2ccccn2)CC1 (stereo not drawn) | ? | -5 | 5% | ? | -15 | -3%
Cc1ccc(/C(C#N)=C\c2ccc(N3CCOCC3)o2)cc1 | -24% | 88* | -35% | ? | 133* | 4%
CC(=O)N1c2ccc(S(=O)(=O)N3CCCC(C(=O)NCc4ccccc4)C3)cc2CC1C (stereo not drawn) | ? | -3 | -1% | ? | 12 | -14%
Cc1nonc1-c1csc(N)n1 | -7% | 9 | -7% | 5% | 46 | -3%
O=C(Nc1ccc(Cl)cc1)Nc1ccccc1C(=O)NCc1ccco1 | nt | 56* | -10% | nt | 58* | 3%
SMILES | Pf growth 96h | CHX counter | SARS PLpro yeast | Pf growth 48h | Shiga toxin inh | NS1 function inh
O=C(NC(c1ccccc1)C(Cl)Cl)c1ccccc1 (stereo not drawn) | 2.6µM* | -1 | -22% | -27% | 3 | -30%
CSc1ccc(NC(=O)[C@H]2CCCC[C@@H]2C(=O)O)cc1 | nt | nt | nt | nt | nt | -1%
O=C(COc1ncnc2scc(-c3ccc(Cl)cc3)c12)NCc1ccco1 | ? | 27 | 4% | -7% | 53* | 11%
COC(=O)Nc1ccc(S(=O)(=O)Nc2cnc3ccccc3n2)cc1 | 12% | 3 | 0% | 46% | 23 | 0%
COc1ccc(CCNS(=O)(=O)c2ccc3c(c2)CC(C)N3C(C)=O)cc1OC (stereo not drawn) | ? | 0 | -6% | -3% | -8 | -3%
CN1CCN(c2ccc(NC(=O)c3ccccc3Br)cc2)CC1 | 0% | 18* | 4% | 91% | + | -11%
Cn1cc(C=O)c(-c2ccc3c(c2)OCCCO3)n1 | 1% | 44* | -1% | 6% | 83* | 4%
O=C(O)c1ccc(CNS(=O)(=O)c2ccc3ccccc3c2)cc1 | -13% | 30 | 2% | -20% | 55* | -9%
Oc1[nH]c2ccc(Br)cc2c1N=NC(=S)N1CCOCC1 | 0.41µM* | 1 | -1% | 0.83µM* | -8 | -37%
O=C(Cc1ccsc1)NNC(=O)c1ccccc1Cl | 28% | nt | 3% | -15% | nt | nt
O=c1c[n+](CCCC[n+]2cc(=O)o[nH]2)[nH]o1 | nt | nt | nt | nt | nt | 0%
CCCn1c(SCc2nc(N)nc(N3CCCCC3)n2)nc2c1c(=O)n(C)c(=O)n2C | -23% | -6 | -10% | -7% | -18 | nt
COc1ccc(Cc2nnc(NC(=O)c3ccc(OC)c(OC)c3)s2)cc1 | ? | 0 | 2% | -3% | -1 | ?
COc1cccc(S(=O)(=O)NCC(=O)Nc2ccc(C(C)(C)C)cc2)c1 | ? | -1 | -5% | ? | 11 | -4%
CCn1nccc1C(=O)Nc1ccc(C)c(C)c1 | ? | 34* | -8% | 63% | 62* | -1%
O=c1cc(C(F)(F)F)nc(SC/C=C/c2ccccc2)[nH]1 | 14% | -4 | -8% | 17% | -3 | -42%
O=C(Nc1ccc(C(F)(F)F)cc1)c1cc(-c2cccnc2)nc2ccc(Br)cc12 | ? | -1 | 7% | 0.37µM* | -15 | 1%
COc1ccc(C2OC(=O)CC2C(=O)NCc2ccc(C)cc2)cc1OC (stereo not drawn) | 9.3µM* | -3 | 0% | -23% | -8 | nt
COc1cc(S(=O)(=O)N2CCN(C(=O)c3ccco3)CC2)ccc1Cl | ? | -2 | 2% | 0% | nt | 9%
O=C(c1ccco1)N1CCN(C/C=C/c2ccccc2)CC1 | -4% | 10 | ? | 31% | 22 | -1%
CC(SCc1ccccc1)C(=O)N/N=C/c1ccc(OCC(=O)NCc2ccco2)cc1 (stereo not drawn) | 1.7µM* | -2 | 2% | 4% | -8 | -9%
C=CCc1cc(C=O)cc(OC)c1OCc1c(Cl)cccc1Cl | ? | 0 | 4% | 5% | 18 | -19%
